Counter-ions that a name gives are not always drawn. ± gives the standard error. The whole screen tested about 1,300 compounds, of which about 75 (6%) showed an effect of 50% or more. What follows is part of a selection rich in strong results, with near analogues and random picks from the rest.
System: Trichoderma virens ATCC 9645
Assay: growth yield (OD600) relative to untreated control; higher = less growth inhibition
Conditions: compound concentration: 100 uM
Summary of the method: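 A biocide at 200 ng ml^−1 was co-applied to some wells, and library compounds were present in all test wells at 100 μM final. The wells held 100 μl of Trichoderma virens ATCC 9645 spores at 15,000 spores ml^−1 in potato dextrose broth, grown at 30 °C in 96-well plates, with OD600 read at 40 h and 72 h. Results are relative growth against the control without either agent, averaged across duplicate screens.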

| Structure (SMILES) | growth yield (40 h) | growth yield (72 h) |
| --- | --- | --- |
| CN(C)CCCN1c2ccccc2Sc2ccc(Cl)cc21 [Chlorpromazine hydrochloride] | 68.8 ± 2.1% | 86.52 ± 0.32% |
| CC(C)NC[C@H](O)COc1ccc(CC(N)=O)cc1 [(S)-(-)-Atenolol] | 100 ± 1.6% | 101 ± 1.5% |
| OC(CCN1CCCCC1)(c1ccccc1)C1CC2C=CC1C2 (stereo not drawn) [Biperiden hydrochloride] | 104 ± 2.9% | 105 ± 1.9% |
| N=C(N=C(N)N)N1CCOCC1 [Moroxidine hydrochloride] | 106 ± 4.3% | 104 ± 1.9% |
| Cc1cc(C(C)(C)CC(C)(C)C)ccc1OCCOCC[N+](C)(C)Cc1ccccc1 [Methyl benzethonium chloride] | 1.43 ± 0.79% | 0.944 ± 0.52% |
| O=C(CCCN1CCC(O)(c2ccc(Br)cc2)CC1)c1ccc(F)cc1 [Bromperidol] | 104.4 ± 0.48% | 105.4 ± 0.1% |
| O=C(O)c1cn(-c2ccc(F)cc2)c2cc(N3CCNCC3)c(F)cc2c1=O [Sarafloxacin] | 101 ± 4.1% | 97 ± 2.4% |
| OC(CNCC(O)C1CCc2cc(F)ccc2O1)C1CCc2cc(F)ccc2O1 (stereo not drawn) [Nebivolol hydrochloride] | 95 ± 16% | 114 ± 14% |
| N[C@H]1CONC1=O [(S)-(-)-Cycloserine] | 104 ± 3.3% | 96.8 ± 3% |
| CCN(CC)CCNc1ccc(CO)c2sc3ccccc3c(=O)c12 [Hycanthone] | 118 ± 4.1% | 114.7 ± 0.63% |
| CC(=O)N[C@@H](CC(C)C)C(=O)O [N-Acetyl-L-leucine] | 103 ± 3% | 103 ± 2.7% |
| CCOC(=O)c1ccc(OC(=O)CCCCCNC(=N)N)cc1 [Gabexate mesilate] | 76.6 ± 4.5% | 76 ± 3.7% |
| COc1ccc(OC)c(C(O)CNC(=O)CN)c1 (stereo not drawn) [Midodrine hydrochloride] | 101.8 ± 0.16% | 105 ± 0.73% |
| CNCC(O)c1ccc(OC(=O)C(C)(C)C)c(OC(=O)C(C)(C)C)c1 (stereo not drawn) [Dipivefrin hydrochloride] | 99.28 ± 0.79% | 100.2 ± 0.94% |
| CCCCOc1ccc(OCCCN2CCOCC2)cc1 [Pramoxine hydrochloride] | 89.6 ± 1.9% | 90.5 ± 2.2% |
| CC/C(=C(\c1ccccc1)c1ccc(OCCN(C)C)cc1)c1ccccc1 [Tamoxifen citrate] | 1.11 ± 0.48% | 1.26 ± 0.21% |
| CCN(CC)CCN[C@@H](C(=O)OCCC(C)C)c1ccccc1 [Camylofine chlorhydrate] | 104 ± 1.8% | 102 ± 1.5% |
| OCCN1CCN(CCCN2c3ccccc3C=Cc3ccccc32)CC1 [Opipramol dihydrochloride] | 91.3 ± 1.1% | 98.1 ± 1.4% |
| O=C1c2c(O)cccc2Cc2cccc(O)c21 [Anthralin] | 96.7 ± 3.6% | 89.5 ± 2.8% |
| NC(Cc1cc(I)c(Oc2cc(I)c(O)c(I)c2)c(I)c1)C(=O)O (stereo not drawn) [Thyroxine (L)] | 98 ± 2.1% | 94.5 ± 3.9% |
| N=C(N)NC(=O)Cc1c(Cl)cccc1Cl [Guanfacine hydrochloride] | 97.1 ± 1.4% | 101.3 ± 0.63% |
| COc1cc2nc(N(C)CCCNC(=O)C3CCCO3)nc(N)c2cc1OC (stereo not drawn) [Alfuzosin hydrochloride] | 104.7 ± 0.79% | 105 ± 3.6% |
| CNC(=O)c1c(I)c(C(=O)NCC(=O)Nc2c(I)c(C(=O)O)c(I)c(C(=O)NCCO)c2I)c(I)c(N(C)C(C)=O)c1I [Ioxaglic acid] | 105 ± 5.2% | 101 ± 2.2% |

| Structure (SMILES) | growth yield (40 h) | growth yield (72 h) |
| --- | --- | --- |
| C[N+](C)(CCOc1ccccc1)Cc1ccccc1.O=C([O-])c1cc2ccccc2cc1O [Bephenium hydroxynaphthoate] | 73.2 ± 1.1% | 79.6 ± 2.2% |
| CC1(C)[C@@H](OC(=O)CCC(=O)O)CC[C@]2(C)[C@H]3C(=O)C=C4[C@@H]5C[C@@](C)(C(=O)O)CC[C@]5(C)CC[C@@]4(C)[C@]3(C)CC[C@@H]12 [Carbenoxolone disodium salt] | 95 ± 4.1% | 94.6 ± 2.1% |
| OC(Cn1cncn1)(Cn1cncn1)c1ccc(F)cc1F [Fluconazole] | 55.1 ± 1.8% | 61.14 ± 0.52% |
| c1ccc2c(CC3=NCCN3)cccc2c1 [Naphazoline hydrochloride] | 101 ± 2.4% | 100% |
| CCSc1ccc2c(c1)N(CCCN1CCN(C)CC1)c1ccccc1S2 [Thiethylperazine dimalate] | 3.02 ± 0.16% | 2.73 ± 0.42% |
| CC[N+](CC)(CC)CCC(O)(c1ccccc1)C1CCCCC1 (stereo not drawn) [Tridihexethyl chloride] | 103 ± 6.3% | 101 ± 4.5% |
| CCCCC[C@H](O)/C=C/[C@H]1[C@H](O)CC(=O)[C@@H]1CCCCCCC(=O)O [Alprostadil] | 107 ± 8.4% | 101 ± 6.2% |
| CC[C@H]1OC(=O)[C@H](C)[C@@H](O[C@H]2C[C@@](C)(OC)[C@@H](O)[C@H](C)O2)[C@H](C)[C@@H](O[C@@H]2O[C@H](C)C[C@H](N(C)C)[C@H]2O)[C@](C)(O)C[C@@H](C)/C(=N\OCOCCOC)[C@H](C)[C@@H](O)[C@]1(C)O [Roxithromycin] | 97.85 ± 0.64% | 96.7 ± 1.5% |
| Clc1ccc(COC(Cn2ccnc2)c2ccc(Cl)cc2Cl)c(Cl)c1 (stereo not drawn) [Miconazole] | 1.43 ± 1.1% | 1.47 ± 0.63% |
| CC[C@]12CCCN3CCc4c(n(c5ccccc45)[C@@](O)(C(=O)OC)C1)[C@@H]32 [Vincamine] | 97.37 ± 0.16% | 95.3 ± 1.4% |
| CCCCC(CC)CN1CN(CC(CC)CCCC)CC(C)(N)C1 (stereo not drawn) [Hexetidine] | 105 ± 3.2% | 118 ± 6.3% |
| COc1ncnc(NS(=O)(=O)c2ccc(N)cc2)c1OC [Sulfadoxine] | 91 ± 9.4% | 101 ± 2.6% |
| Nc1nc2c(ncn2COC(CO)CO)c(=O)[nH]1 [Ganciclovir] | 106 ± 4.3% | 103 ± 4% |
| CC(N/C(=N\C#N)Nc1ccncc1)C(C)(C)C (stereo not drawn) [Pinacidil] | 100 ± 2.2% | 103 ± 0.21% |
| OCCN1CCN(CCCN2c3ccccc3Sc3ccc(Cl)cc32)CC1 [Perphenazine] | 59.1 ± 5.1% | 113 ± 14% |
| NCc1ccc(S(N)(=O)=O)cc1 [Mafenide hydrochloride] | 107 ± 2.5% | 111 ± 4.2% |
| O=C(O)CCNC(=O)c1ccc(/N=N/c2ccc(O)c(C(=O)O)c2)cc1 [Balsalazide Sodium] | 107 ± 1.4% | 101.9 ± 0.84% |
| Cc1cc(/C=C/c2ccc3cc(N(C)C)ccc3[n+]2C)c(C)n1-c1ccccc1 [Pyrvinium pamoate] | 124 ± 20% | 114 ± 12% |
| C[C@@H](c1ncncc1F)[C@](O)(Cn1cncn1)c1ccc(F)cc1F [Voriconazole] | 3.02 ± 1.4% | 2.41 ± 0.94% |
| COc1cc(C)nc(-n2nc(C)cc2OC)n1 [Epirizole] | 111 ± 3.8% | 109 ± 3.8% |
| CN1CCN(CCCN2c3ccccc3Sc3ccc(C(F)(F)F)cc32)CC1 [Trifluoperazine dihydrochloride] | 20 ± 0.95% | 63.35 ± 0.42% |
| CCCCOc1ccc(CC(=O)NO)cc1 [Bufexamac] | 94.2 ± 1.1% | 88.1 ± 2.9% |
| N=C(N)c1ccc(OCCCCCOc2ccc(C(=N)N)cc2)cc1 [Pentamidine isethionate] | 1.91 ± 0.95% | 1.78 ± 0.52% |

| Structure (SMILES) | growth yield (40 h) | growth yield (72 h) |
| --- | --- | --- |
| CO[C@H]1/C=C/O[C@@]2(C)Oc3c(C)c(O)c4c(O)c(c(/C=N/N5CCN(C6CCCC6)CC5)c(O)c4c3C2=O)NC(=O)/C(C)=C\C=C\[C@H](C)[C@H](O)[C@@H](C)[C@@H](O)[C@@H](C)[C@H](OC(C)=O)[C@@H]1C [Rifapentine] | 84.5% | 94% |
| COCCOC(=O)C1=C(C)NC(C)=C(C(=O)OC(C)C)C1c1cccc([N+](=O)[O-])c1 (stereo not drawn) [Nimodipine] | 95.3 ± 7.3% | 97.7 ± 9% |
| N=C(N)N1CCc2ccccc2C1 [Debrisoquin sulfate] | 97.5 ± 1.3% | 101.8 ± 0.52% |
| CN1CCC(=C2c3ccccc3CCc3cccnc32)CC1 [Azatadine maleate] | 107 ± 7.9% | 104 ± 4.2% |
| N=C(NCCCCCCNC(=N)NC(=N)Nc1ccc(Cl)cc1)NC(=N)Nc1ccc(Cl)cc1 [Chlorhexidine] | 2.7 ± 1.4% | 2.31 ± 0.84% |
| CCC(=O)OCC(=O)[C@@]1(OC(=O)CC)[C@H](C)C[C@H]2[C@H]3[C@H]([C@@H](O)C[C@@]21C)[C@@]1(C)C=CC(=O)C=C1C[C@H]3Cl [Alclometasone dipropionate] | 101 ± 4% | 97.7 ± 1.7% |
| CCC(C)(C)C(=O)O[C@H]1C[C@@H](C)C=C2C=C[C@H](C)[C@H](CC[C@@H]3C[C@@H](O)CC(=O)O3)[C@H]21 [Simvastatin] | 103 ± 1.3% | 96.2 ± 4.5% |
| NS(=O)(=O)Cc1noc2ccccc12 [Zonisamide] | 104.5 ± 0.95% | 98.8 ± 1.9% |
| CC(=O)Nc1c(I)c(C(=O)N[C@H]2C(O)O[C@H](CO)[C@@H](O)[C@@H]2O)c(I)c(N(C)C(C)=O)c1I (stereo partly drawn) [Metrizamide] | 102 ± 13% | 105 ± 12% |
| CCOC(=O)[C@@](C)(N)Cc1ccc(O)c(O)c1 [Methyldopate hydrochloride] | 104 ± 5.2% | 97.85 ± 0.94% |
| C[C@H]1c2cccc(O)c2C(=O)C2=C(O)[C@]3(O)C(=O)C(C(N)=O)=C(O)[C@@H](N(C)C)[C@@H]3[C@@H](O)[C@@H]21 [Doxycycline hydrochloride] | 93.2 ± 1.8% | 92.7 ± 2.7% |
| COC(=O)C1=C(C)NC(C)=C(C(=O)OCC(C)C)C1c1ccccc1[N+](=O)[O-] (stereo not drawn) [Nisoldipine] | 25.6 ± 0.48% | 23.9 ± 2.3% |
| CC[C@H](C)C(=O)O[C@H]1CCC=C2C=C[C@H](C)[C@H](CC[C@@H]3C[C@@H](O)CC(=O)O3)[C@H]21 [Mevastatin] | 103 ± 7.6% | 96.2 ± 6.6% |
| Nc1nc2n[nH]nc2c(=O)[nH]1 [Azaguanine-8] | 3.49 ± 0.95% | 2.62 ± 0.1% |
| CN(C)CCOc1ccc(/C(=C(/CCCl)c2ccccc2)c2ccccc2)cc1 [Toremifene] | 3.81 ± 0.32% | 2.73 ± 0.21% |
| Cc1onc(-c2ccccc2)c1-c1ccc(S(N)(=O)=O)cc1 [Valdecoxib] | 107 ± 11% | 104 ± 8.3% |
| Cc1cc2cc3c(C)cc(=O)oc3c(C)c2o1 [Trioxsalen] | 42.1 ± 0.48% | 73.7 ± 4.5% |
| COc1cc2ncnc(Nc3ccc(F)c(Cl)c3)c2cc1OCCCN1CCOCC1 [Gefitinib] | 7.47 ± 0.16% | 6.29% |
| C[N+]1(C)CCC(OC(=O)C(O)(c2ccccc2)C2CCCC2)C1 (stereo not drawn) [Glycopyrrolate] | 96.26 ± 0.95% | 90.72 ± 0.73% |
| N=C(N)NC(=N)NCCc1ccccc1 [Phenformin hydrochloride] | 96.9 ± 1.9% | 91.5 ± 2.7% |
| CN(C)CCCO[C@@H]1[C@H]2OC(C)(C)O[C@H]2O[C@@H]1[C@H](O)CO [Amiprilose hydrochloride] | 100.5 ± 0.79% | 101.6 ± 0.73% |
| CN(C)CC/C=C1/c2ccccc2Sc2ccc(Cl)cc21 [Chlorprothixene hydrochloride] | 70.5 ± 6.3% | 90.8 ± 2.7% |
| CC1=C(C(=O)O)N2C(=O)[C@@H](NC(=O)[C@H](N)c3ccc(O)cc3)[C@H]2SC1 [Cefadroxil] | 104 ± 8.9% | 106 ± 9.1% |

From the supplement of paper PMC8007513
